# Reference: ChEMBL document CHEMBL3988442, “University of Dundee, Small-Polar-MMV Screening Library” (2021)
# Hit rate of the full screen: of about 66,000 compounds, about 960 (1.5%) showed an effect of 50% or more. This excerpt belongs to a sample that is enriched for strong results.
# Test system: Trypanosoma brucei
# Assay: Trypanosoma brucei 72 hour study
# Assay type: functional, organism-based
# Set-up: scale not given: in the data most compounds retested in dose-response had high values
structure (smiles),measurement,setting,value
Cc1cc(Cc2ccccc2C)cc(C2CCCNC2)n1 (stereo unspecified),Percent Effect,"30.3 µM, […]",49.51%
Cc1cc(Cc2ccccc2F)cc(C2CCCNC2)n1 (stereo unspecified),Percent Effect,"30.3 µM, […]",18.5%
CN1CC(=O)N(c2cnn(C)c2)CC12CCN(Cc1cccs1)C2.O=C(O)C(F)(F)F.O=C(O)C(F)(F)F (stereo unspecified),Percent Effect,"30 µM, 30.03 µM",-5.896%
Cc1nc(CN2C(=O)CCC23CCN(Cc2ccccn2)CC3)cs1.O=C(O)C(F)(F)F.O=C(O)C(F)(F)F,Percent Effect,"30.3 µM, […]",-6.926%
COCCN1C(=O)C[C@H]2[C@H]1CCN2Cc1ccc(OC)cc1.O=C(O)C(F)(F)F,Percent Effect,"30 µM, 30.03 µM",-19.5%
CC(C)CN1CCC(NC(=O)c2ccc(Cl)cc2Cl)CC1,Percent Effect,"30 µM, 30.03 µM",-12.53%
Cc1ncc(CNCCO)c2cc(C(=O)c3ccc(Br)cc3)oc12.Cl,Percent Effect,"30 µM, 30.03 µM",-4.371%
CCOCC1CN(CCc2ccccc2)Cc2c1cnn2C (stereo unspecified),Percent Effect,"30.3 µM, […]",62.26%
COCC1CN(CCc2ccc(OC)c(OC)c2)Cc2c1cnn2C (stereo unspecified),Percent Effect,"30.3 µM, […]",-2.73%
CCOCC1CN(CCOCc2ccccc2)Cc2c1cnn2C (stereo unspecified),Percent Effect,"30.3 µM, […]",-79.88%
O=C(O)C(F)(F)F.O=C1N(CC2CCCC2)CCC12CCN(c1ncc(F)cn1)CC2,Percent Effect,"30.3 µM, […]",-27.57%
Fc1ccccc1Sc1ccccc1CNC1=NCCN1.I,Percent Effect,"30 µM, 30.03 µM",6.107%
Cn1cccc1C(=O)N1C[C@@H]2C[C@@H](c3nc(C4CC4)cs3)O[C@@H]2C1.O=C(O)C(F)(F)F,Percent Effect,"30 µM, 30.03 µM",-16.96%
CC1CCCN(CCNC(=O)c2ccn(-c3ccccc3)n2)C1 (stereo unspecified),Percent Effect,"30 µM, 30.03 µM",26.82%
COc1ccc(-n2ccc(C(=O)NCCN3CCCCC3)n2)cc1,Percent Effect,"30.3 µM, […]",-2.952%
same,Percent Effect,"10 mM, 10 mM as filed; unlikely as a test dose",-24.45%
COc1ccc(-n2ccc(C(=O)NCCN3CCCCCC3)n2)cc1,Percent Effect,"30.3 µM, […]",53.03%
same,Percent Effect,"10 mM, 10 mM as filed; unlikely as a test dose",-44.94%
COc1ccc(-n2ccc(C(=O)NCCN3CCC(C)CC3)n2)cc1,Percent Effect,"30.3 µM, […]",26.29%
same,Percent Effect,"10 mM, 10 mM as filed; unlikely as a test dose",24.76%
CC1CCCN(CCNC(=O)c2ccn(-c3ccc(F)cc3)n2)C1 (stereo unspecified),Percent Effect,"30.3 µM, […]",63.43%
same,Percent Effect,"10 mM, 10 mM as filed; unlikely as a test dose",1.661%
CC1CCCN(CCNC(=O)c2ccn(-c3cccc(F)c3)n2)C1 (stereo unspecified),Percent Effect,"30.3 µM, […]",1.994%
same,Percent Effect,"10 mM, 10 mM as filed; unlikely as a test dose",11.39%
CCCn1[nH]cc/c1=N\C(=O)CN1CCc2cnc(C(C)C)nc2C1,Percent Effect,10 µM,-28.74%
CCc1ocnc1C(=O)N1CCOC(c2nc(C)n[nH]2)C1 (stereo unspecified),Percent Effect,10 µM,-27.2%
same,Percent Effect,"30.3 µM, […]",-13.47%
Cc1ccc(CN2Cc3nnn(C)c3C(COCc3ccccc3)C2)s1.O=C(O)C(F)(F)F (stereo unspecified),Percent Effect,"30.3 µM, […]",-18.47%
Cn1cc(-c2ncc3c(c2C(=O)O)CCN(CC2CC2)C3)cn1.O=C(O)C(F)(F)F.O=C(O)C(F)(F)F,Percent Effect,"30.3 µM, […]",-26.37%
COCCC1(CNC(=O)Nc2ccnc(C)c2)CCCC1,Percent Effect,"30 µM, 30.03 µM",5.014%
CN(C)c1ncc(I)c(C2CCCN2C)n1.Cl (stereo unspecified),Percent Effect,"30.3 µM, […]",-5.31%
CCc1cnc(CN(C)C2CCN(CCn3cc(C#N)cn3)C2)o1 (stereo unspecified),Percent Effect,"30.3 µM, […]",-0.7137%
Cl.Cn1nc(C2CCN(C(=O)Cc3ccsc3)CC2)c2cccnc21,Percent Effect,"30.3 µM, […]",16.05%
Cc1ccc(C)c(CS(=O)(=O)CC(=O)NC(C)c2ccc(F)cc2F)c1 (stereo unspecified),Percent Effect,"30.3 µM, […]",56.23%
Cc1ccc(C)c(CS(=O)(=O)CC(=O)Nc2ccc(F)cc2F)c1,Percent Effect,"30.3 µM, […]",17.81%
CCS(=O)(=O)CC(=O)NC(C)c1ccc(F)cc1F (stereo unspecified),Percent Effect,"30.3 µM, […]",-61.88%
CCC[C@@H]1CN(C(=O)c2cnc3ccccc3c2)C[C@H]1NS(C)(=O)=O,Percent Effect,"30.3 µM, […]",-86.77%
CCC[C@@H]1CN(C(=O)c2cc3ccccc3s2)C[C@H]1NS(C)(=O)=O,Percent Effect,"30.3 µM, […]",55.32%
CS(=O)(=O)NC1CCN(C(=O)c2cc3ccccc3s2)C1 (stereo unspecified),Percent Effect,"30.3 µM, […]",-42.34%
CNc1ncc2c(n1)CN(c1cccc(OC)c1)C2=O,Percent Effect,"30.3 µM, […]",5.042%
O=C(CN1C(=O)CCC1=O)NCCc1nc(C2CC2)cc(C(F)(F)F)n1,Percent Effect,"30 µM, 30.03 µM",-18.17%
Clc1ccc(C2(CNC3=NCCN3)CCCCC2)cc1.I,Percent Effect,"30 µM, 30.03 µM",18.91%
CCc1ccc(CN(Cc2ccco2)C(C)C(C)C)nc1 (stereo unspecified),Percent Effect,"30 µM, 30.03 µM",-19.36%
CC(C)C(C)N(Cc1ccccn1)Cc1ccco1 (stereo unspecified),Percent Effect,"30 µM, 30.03 µM",-27.64%
CC(C)C(C)N(Cc1cnc2ccccc2n1)Cc1ccco1 (stereo unspecified),Percent Effect,"30 µM, 30.03 µM",81.63%
CCc1c(C)nc(N)nc1N1CCCC(c2nc(CCOC)no2)C1 (stereo unspecified),Percent Effect,"30 µM, 30.03 µM",-46.14%
C[C@@H]1CN(Cc2cccc(F)c2)C[C@]12CCN(Cc1cccnc1)C2=O.O=C(O)C(F)(F)F.O=C(O)C(F)(F)F,Percent Effect,"30.3 µM, […]",-74.2%
CCc1nnc2n1CCN(Cc1ncc(-c3ccc(Cl)cc3)o1)C2,Percent Effect,"30.3 µM, […]",-0.05411%
Cc1cc(C[C@@H]2CCC[C@H]2NCc2ccccc2C)on1.O=C(O)CC(O)(CC(=O)O)C(=O)O,Percent Effect,"30.3 µM, […]",-2.54%
CCCOc1ccccc1CN[C@@H]1CCC[C@H]1Cc1cc(C)no1.O=C(O)CC(O)(CC(=O)O)C(=O)O,Percent Effect,"30.3 µM, […]",97.97%
Cc1cc(C[C@@H]2CCC[C@H]2NCc2ccccc2F)on1.O=C(O)CC(O)(CC(=O)O)C(=O)O,Percent Effect,"30.3 µM, […]",34.89%
